# SW480 rerep: induces DNA re-replication in SW480 colon adenocarcinoma cells | Potency, µM (top dose mostly 46.1 µM), for inactives: at the highest dose re-replication activation, usual class: activators | 340,000 tested, 1.8% active | AID 624297 | SW480 DNA re-replication, Hoechst DNA content imaging, 48 h; note: % of control where 0% means no effect; nearly all actives have a fitted effect of over 55% in size
#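 Readout is total intensity of Hoechst-stained nuclei, excited at 405 nm and collected at 500-530 nm. Compound treatment lasted 48 hr at 37 C in 5% CO2 before staining.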
# KB-V1 cytotox: kills drug-selected multidrug resistant KB-V1 cells; KB-V1 MDR cells viability, CellTiter-Glo, 72 h; Potency, µM (doses to about 46.1 µM), actives largely listed as cytotoxic; 400,000 tested, 3.4% active; note: % is set by controls: 0 for no effect and ±100 for the full control effect; nearly all actives have a fitted effect of over 60% in size
#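 Luminescent ATP read-out (CellTiter-Glo, 10 min) measures survival of drug-selected KB-V1 MDR cells after 72 h, 37 degrees C compound exposure. Medium: phenol-red-free DMEM, 10% FBS. Values from fitted concentration-response curves.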
# MCF10A rereplic: DNA re-replication induction in MCF 10a cells; 350,000 tested, 2.9% active; Potency, µM (doses to about 46.1 µM), for the others: top-dose activity, positive = re-replication, usual class: activators; MCF 10A DNA re-replication, Hoechst nuclear intensity, 48 h; note: % of control where 0% means no effect; nearly all actives have a fitted effect of over 50% in size
# PINK1 expr mod: changes PINK1 expression; Potency, µM (titrated, usually from 76.6 µM), for inactives: top-dose activation (PINK1 increase), most hits filed as activators; AID 624263; PINK1 immunofluorescence, high-content cytometry, 24 h; 410,000 tested, 0.2% active; active = well fitted activation curve with a large enough effect; inconclusive = small, poorly fitted or top-dose-only effect; cell line not stated here; note: % of control where 0% means no effect; nearly all actives have a fitted effect of over 65% in size
#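 A stable cell line was treated with compounds at 5 concentrations for 24 hours, with CCCP as control. PINK1 levels and mitochondrial localization were measured by immunofluorescence with mitochondrial, cell and nuclear markers after fixation, read by laser-scanning cytometry.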
# 12-LOX inh: inhibitors of human 12S-lipoxygenase ALOX12; P18054; purified 12hLO, xylenol orange hydroperoxide absorbance; Potency, µM (top dose mostly 108 µM), for inactives: at the top dose activity change, negative = inhibition, usual class: inhibitors; 580,000 tested, 1.1% active; AID 1671190; note: % is set by controls: 0 for no effect and ±100 for the full control effect
# Target sequence (P18054 whole entry, looked up): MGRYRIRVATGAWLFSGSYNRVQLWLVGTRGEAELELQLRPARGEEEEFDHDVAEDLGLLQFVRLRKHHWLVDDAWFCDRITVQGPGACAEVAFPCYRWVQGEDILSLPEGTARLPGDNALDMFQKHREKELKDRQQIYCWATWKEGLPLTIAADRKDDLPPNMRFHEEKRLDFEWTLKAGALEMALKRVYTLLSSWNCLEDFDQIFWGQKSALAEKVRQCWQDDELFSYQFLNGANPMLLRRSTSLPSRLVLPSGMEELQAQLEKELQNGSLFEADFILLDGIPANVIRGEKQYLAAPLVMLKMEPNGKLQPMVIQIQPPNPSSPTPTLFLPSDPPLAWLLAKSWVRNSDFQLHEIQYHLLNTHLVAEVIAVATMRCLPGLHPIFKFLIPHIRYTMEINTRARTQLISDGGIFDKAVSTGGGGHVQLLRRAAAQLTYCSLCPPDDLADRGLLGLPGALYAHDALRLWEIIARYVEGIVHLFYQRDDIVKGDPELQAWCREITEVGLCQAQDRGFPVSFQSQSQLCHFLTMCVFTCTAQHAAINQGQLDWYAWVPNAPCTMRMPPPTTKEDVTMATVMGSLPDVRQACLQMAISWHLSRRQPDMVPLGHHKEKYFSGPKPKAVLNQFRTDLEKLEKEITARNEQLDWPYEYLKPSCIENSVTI
#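 Hydroperoxide product was detected by ferrous iron/xylenol orange as the 573 to 405 nm absorbance ratio. Arachidonic acid at 40 uM (final) was turned over for 30 min at room temperature by 150 nM human 12hLO, pH 7.0 Hepes buffer, after 15 min compound preincubation.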
# KB-3-1 cytotox: kills parental KB-3-1 adenocarcinoma cells. KB-3-1 viability, CellTiter-Glo ATP luminescence, 72 h. Potency, µM (doses to about 46.1 µM), actives largely listed as cytotoxic. 400,000 tested, 1.4% active. AID 1347075; note: % is set by controls: 0 for no effect and ±100 for the full control effect; nearly all actives have a fitted effect of over 60% in size
#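 Cells are dispensed, compounds pinned in, plates held at 37 °C for 72 h, then CellTiter-Glo is added and luminescence read after 10 minutes. Cell line: parental KB-3-1 in phenol-red-free DMEM, 10% FBS.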
# Active calls of the source: *; i = inactive; ? = inconclusive; . = not tested or not shown; ! = not confirmed by another sample; [ ] = another dose, or the depositor's remark. A selection: hits, their analogues and other compounds. The true share with any hit is near 5.8%. Unless noted, calls come from the whole dose curve; as a rule, active = well fitted curve in the direction sought with a large enough effect; inconclusive = small, poorly fitted or top-dose-only effect, or another doubt; inactive = no such curve, though single readings can be large; an effect the other way counts as inactive or inconclusive. Potency is the fitted concentration of half-maximal effect.
SMILES,SW480 rerep,KB-V1 cytotox,MCF10A rereplic,PINK1 expr mod,12-LOX inh,KB-3-1 cytotox
COc1ccc(Cl)cc1NC(=O)CSc1nc(Nc2ccccc2)nc(N2CCOCC2)n1,?,i,20%,1%,94%,i
COc1cccc(C(=O)Oc2ccccc2/C=C\C(=O)c2cc3ccccc3o2)c1,?,i,0.58µM*,-2%,-29%,?
COC(=O)c1ccc(C2C(C#N)=C(N)OC3=C2C(=O)CC(C)(C)C3)cc1 (stereo unspecified),.,.,.,.,-30%,.
Cc1ccc(C(=O)Nc2ccc3ncccc3c2)cc1,16%,i,9%,1%,5%,i
O=C(Nc1nccs1)c1ccc(-c2ccc([N+](=O)[O-])cc2)o1,1%,i,9%,35µM*,4%,i
Cc1cc2ccccc2n1CC(=O)N1CCN(CC(=O)N2CCCC2)CC1,.,.,.,.,-1%,.
CCOC(=O)C1C(C)=CC(=O)CC1c1ccco1 (stereo unspecified),0%[9.22 µM],i,-6%,2%,141%,i
COc1ccc(-c2cc(=O)oc3cc(OC(=O)C4CCCCC4)c(Cl)cc23)cc1,12µM*,i,12µM*,2%,-19%,i
Cc1ccc([N+](=O)[O-])c(OCCn2cnc3ccccc32)c1,3%,15µM*,0%,4%,5%,?
O=C(N[C@@H](Cc1ccccc1)C(=O)NC1CCCCC1)c1ccco1,0%,13µM*,15%,1%,0%,i
c1ccc(-c2ccc(OCCCn3cncn3)cc2)cc1,12%,i,-46%,0%,1.4µM*,i
Cc1ccc(NC(=O)N2CCC3(CC2)CC(Cc2nc(-c4ccccc4)no2)CCO3)cc1C (stereo unspecified),.,.,.,.,2%,.
C=CCNC(=S)Nc1sc2c(c1C(=O)OCC)CC(C(C)C)OC2 (stereo unspecified),?,?,12µM*,-5%[38.3 µM],?,i
Cc1cccc(NC(=O)c2sc3nc4c(c(-c5cccs5)c3c2N)CN(C)CC4)c1,?,i,16µM*,-5%,?,i
Cn1c(-c2ccc(C=O)s2)nc2c3ccccc3c3ccccc3c21,?,?,10µM*,4%,1%,?
C=CCn1c(N2CCCC(C)C2)nc2c1c(=O)n(C)c(=O)n2C (stereo unspecified),.,.,.,.,4%,.
COc1cc2c(cc1OC)CN(C(=O)CCOc1ccccc1)CC2,?,?,?,5%,14%,i
CCCNC(=S)N(Cc1ccccc1)Cc1nc2ccccc2c(=O)[nH]1,-106%,5.2µM*,-3%,2%,-5%,?
CCn1cc(S(=O)(=O)c2ccc(OC)cc2)c(=O)c2cc(OC)ccc21,-2%,i,6%,1%,22%,i
COc1c(C)cc(Br)cc1C(=O)Nc1cccc(NC(=O)c2ccco2)c1,-2%,3.3µM*,?,-1%,21%,i
O=C(NCc1cccnc1)c1cc(Sc2cccc(Cl)c2)nc2ccccc12,1%,16µM*,?,-1%,-8%,?
CC(C)=CCN1CCNC(=O)C1CC(=O)NC(C)(C)c1cccc2ccccc12 (stereo unspecified),.,.,.,.,21%,.
O=C(/C=C/c1ccc2c(c1)OCCCO2)c1ccc2ccccc2c1O,2%,?,18µM*,0%,-8%,i
CCN(CC)c1nc2ccccc2nc1C(C#N)C(=O)NCCc1ccccc1 (stereo unspecified),?,i,18µM*,12%,0%,i
CCOc1ccc2nc(N(CCN(CC)CC)C(=O)/C=C/c3cccs3)sc2c1,29µM*,i,?,13%,-18%,i
SMILES,SW480 rerep,KB-V1 cytotox,MCF10A rereplic,PINK1 expr mod,12-LOX inh,KB-3-1 cytotox
C=C1CC2C3CC[C@@]4(OCOC45COCO5)[C@@]3(C)C(O)CC2[C@@]2(C)CCC(=O)C=C12 (stereo partly specified),?,?,5.2µM*,27%,-9%,i
Cc1cccc(C)c1NC(=O)c1cc2sccc2n1Cc1ccc(F)cc1,.,i,.,?,-20%,i
Oc1c(Cl)cccc1C=Nc1cc(C(F)(F)F)ccc1Oc1ccccc1,.,.,.,.,-26%,.
CCc1ccc(-c2cc(C)no2)cc1S(=O)(=O)NCc1ccc(OC)cc1,.,3.7µM*,.,7%,?,3.3µM*
Cc1ccc(-c2cc(C(=O)NCCN3CCOCC3)c3ccccc3n2)o1,?,?,0%,0%,?,i
Cc1cc2cc(CNC(=S)Nc3cccc(Br)c3)ccc2[nH]1,.,.,.,.,28µM*,.
Cc1oc(-c2cccs2)nc1CC(=O)NC(C)CN1CCOCC1 (stereo unspecified),.,.,.,.,1%,.
Cc1noc2c(N(C)C)cc(-c3ccc(F)cc3)nc12,.,.,.,.,-21%[176 µM],.
OCCC1CN(Cc2ccccc2O)CCN1CCCc1ccccc1 (stereo unspecified),-5%,i,7%,0%,0%,i
Cc1cccc(NC(=S)NNC(=O)c2ccccc2OC(F)F)c1,-7%,16µM*,?,1%,1%,?
Cn1cc(C(C(=O)O)N2CCN(Cc3cccc(Cl)c3)CC2)c2cc(C(=O)O)ccc21 (stereo unspecified),.,.,.,.,-34%,.
COc1cc(C(=O)CCN2CCC(c3ccccc3)C2)cc(OC)c1OC (stereo unspecified),?,i,3.7µM*,7%,-15%,i
COc1ccc(NC(=O)C2Cc3c(-c4ccc(NC(C)=O)cc4)ccnc3O2)cc1 (stereo unspecified),.,i,.,6%,15%,i
NC(N)=N/N=C/c1ccc(OCc2ccccc2Cl)cc1,13µM*,i,-1%,-8%[38.3 µM],?,?
COc1ccc(NC(=O)CSc2nc3c(cnn3-c3ccc(C)c(C)c3)c(=O)[nH]2)cc1,.,.,.,.,-23%,.
